Bioassay records (PubChem)
Calb biofilm kill: clotrimazole potentiators killing Candida biofilms, primary screen, with clotrimazole, Alamar Blue; C. albicans biofilm + clotrimazole; inhibition, % at 6 µM; 85,000 tested, 0.14% active; AID 834, 2007;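 active means inhibition above 20%; inactive means inhibition below 20%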;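 further: preformed 24 hr biofilms exposed to compound for 48 hr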
PostGolgi yeast: phenotypic screen on post-Golgi transport, primary screen. inhibition, % at 10 µM. 98,000 tested, 0.9% active. AID 739, 2007. post-Golgi transport phenotypic cell assay;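 further: yeast cells grown in 1536-well plates; yeast grown about 18 h at 30C before absorbance read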
EphB4 antag: EphB4-ephrin-B2 interaction antagonists, primary screen, biochemical, TNYL-RAW peptide probe, fluorescence polarization; Ephrin type-B receptor 4 (Homo sapiens), P54760; EphB4 LBD / TNYL-RAW-Alexa532 peptide; inhibition, % at 7 µM; 97,000 tested, 0.15% active;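 active means inhibition above the screen-wide mean inhibition plus 3 SD, cut at about 15% in these data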
PostGolgi ctrl: growth inhibition of yeast control strain, primary screen, counter-screen for post-Golgi transport modulator project; 98,000 tested, 5% active; inhibition, % at 10 µM; efflux-deficient yeast background strain, growth absorbance A615, 16 h
Hits are given with their value; n = inactive; x = no result shown. This is a sample that favours compounds with a hit; in the whole collection about 5.2% have one here. Unless noted, no stated cut-off is given here; in the data, active means inhibition above about 30%; inactive means the rest.

SMILES	Calb biofilm kill	PostGolgi yeast	EphB4 antag	PostGolgi ctrl
Cc1cc(C)cc(NS(=O)(=O)c2cnc(Cl)c(Cl)c2)c1	x	n	n	43.5
CCn1c(=O)c(C(=O)Nc2cnccn2)c(O)c2ccccc21	n	x	x	x
O=C(COc1ccc(Cl)cc1Cl)NCCCN1CCOCC1	n	65	n	n
CC(C)(C)NC(=O)c1ccc2c(c1)N(CC(=O)N1CCN(c3ccc(F)cc3)CC1)C(=O)C(C)(C)O2	n	n	n	n
CCC(C)n1c(=O)c(C(=O)Nc2ccccc2S(N)(=O)=O)c(O)c2ccccc21 (stereo not drawn)	n	n	x	30.4
O=C(CN1CCN(c2ccc(F)cc2)CC1)Nc1ccc(F)c(F)c1	n	n	n	n
Cc1ccccc1NC(=S)NCc1ccc2c(c1)OCO2	x	n	n	38
O=C(c1cncc(Br)c1)N1CCc2ccccc2C1	n	n	n	n
CCCCCc1cc(O)c2c(C)cc(=O)oc2c1	n	n	n	60.9
Cc1ccc(S(=O)(=O)Cn2nnnc2C(CC(C)C)N2CCN(c3ccc(F)cc3)CC2)cc1 (stereo not drawn)	n	n	n	n
Cc1ncsc1CCSc1nc2ccccc2c(=O)n1C	x	n	n	n
c1cnc(SCCOc2ccc3c(c2)CCC3)nc1	46	n	n	n
CCOc1ccc(NC(=O)CN2CCN(CC(=O)Nc3cccc(F)c3)CC2)cc1	n	n	x	n
COc1cccc(C2/C(=C(/O)c3ccncc3)C(=O)C(=O)N2CCCN2CCOCC2)c1OC (stereo not drawn)	n	x	x	x
O=C(CCc1ccc(S(=O)(=O)N2CCOCC2)cc1)Nc1cc(Cl)ccc1N1CCOCC1	x	n	n	34
Cc1c(NC(=O)c2ccccc2N(C)S(=O)(=O)c2ccccc2)c(=O)n(-c2ccccc2)n1C	n	n	n	n
COC(=O)NCC1(C)CC(NC(=O)OC)CC(C)(C)C1 (stereo not drawn)	n	n	n	n
Cc1ccc(C)n1N1C(=O)/C(=C\c2ccc(Cl)cc2)SC1=S	n	39.8	n	38.7
CCOc1ccccc1NC1c2ccccc2C(=O)N1c1ccc(C)cn1 (stereo not drawn)	n	n	n	33
CCOC(=O)N1CCN(CC(=O)Nc2ccc(Oc3ccccc3)cc2)CC1	n	n	n	31.6
COc1ccc(OC2C(=O)N(Cc3ccc(F)cc3)C2c2ccc(OC)c(OC)c2)cc1 (stereo not drawn)	x	n	n	40
CCCC(=O)Nc1ccc2c(c1)nc(CN1CCN(C(C)=O)CC1)n2C	n	n	n	31
CC(C)OC(=O)c1cccnc1SCc1cc(=O)n2ccccc2n1	n	30	n	n
CCOc1cc(C(=O)N(C)c2ccccc2)cc(OCC)c1OCC	n	n	n	n
CCCC(=O)NC(=S)Nc1cccc(Cl)c1N1CCCCC1	x	n	n	n
SMILES	Calb biofilm kill	PostGolgi yeast	EphB4 antag	PostGolgi ctrl
CC(NC(=O)CCC1COc2ccccc2O1)c1ccccc1 (stereo not drawn)	n	n	n	n
CCNc1nc(N)c(C(=O)c2ccc(Cl)s2)s1	n	n	n	46.2
O=C(c1ccc(CNc2c(N3CCCC3)c(=O)c2=O)cc1)N1CCc2ccccc2C1	n	n	n	n
Cc1nc2ccc(NC(=O)N3CCSCC3)cc2s1	n	n	n	31
CC(=O)N1CCN(Cc2nc3cc(NC(=O)c4ccccc4)ccc3n2C)CC1	n	n	n	n
O=C(c1ccc(Br)s1)N1CCN(Cc2ccc3c(c2)OCO3)CC1	n	n	n	n
CCC(C)NC(=O)C1CCN(S(=O)(=O)N2CCCC2)CC1 (stereo not drawn)	n	n	x	31.1
CCOC(=O)Cn1c(=O)oc2cc(S(=O)(=O)NCCc3ccc(OCC)c(OCC)c3)ccc21	n	n	n	n
Cc1c(S(=O)(=O)N2CCN(C(=O)c3ccco3)CC2)c(=O)n(C)c(=O)n1C	n	n	n	n
CCC(C)NC(=O)C1CCN(S(=O)(=O)CC)CC1 (stereo not drawn)	n	n	n	n
CCc1cc2c(=O)c(-c3nc4ccccc4n3C)coc2c(CN2CCN(C)CC2)c1O	n	n	n	n
O=C(OCn1ncc(Cl)c(Cl)c1=O)c1ccccc1Cl	x	79.3	n	n
O=C(c1cc(NC(=O)C23CC4CC(CC(C4)C2)C3)cc(NC(=O)C23CC4CC(CC(C4)C2)C3)c1)N1CCCCC1	x	x	n	x
O=C(c1cc2c(s1)CCCC2)N1CCN(Cc2ccc3c(c2)OCO3)CC1	n	36	n	n
Cc1ccc(C23CC4CC(CC(NC(=O)NC(C)(C)CO)(C4)C2)C3)cc1	n	n	n	38.1
CCc1cc(=O)oc2c(C)c(OCC(=O)N3CCCc4ccccc43)ccc12	n	n	n	32.8
COc1cc(NC(=O)c2cccs2)c(C(=O)OCC(=O)NCc2ccccc2)cc1OC	n	n	n	n
COC(=O)c1nn(-c2ccc3c(c2)CCN3C(C)=O)cc1O	n	n	n	n
CCCC(c1nnnn1Cc1cccs1)N1CCN(c2nc3ccccc3s2)CC1 (stereo not drawn)	n	47.1	n	n
CC(C)C(=O)Nc1nnc(CCN2CCOCC2)s1	n	n	n	n
COC(=O)c1ccccc1NC(=O)CNc1cc(Cl)ccc1N1CCOCC1	n	n	n	35
CSc1ccccc1C(=O)Nc1nccs1	n	n	n	n
Cc1ccc(-c2nn(C)c(=O)c3ccccc23)cc1CNC(=O)Cn1nc(-c2ccccc2)c2ccccc2c1=O	n	n	n	n
O=S(=O)(NC1CC2CCC1C2)c1ccc(Br)s1 (stereo not drawn)	n	90	n	91
CCCn1c2ccccc2c2nc3ccccc3nc21	n	n	n	40
SMILES	Calb biofilm kill	PostGolgi yeast	EphB4 antag	PostGolgi ctrl
CC(=O)c1nc2ccccc2n1S(=O)(=O)c1ccc(Cl)cc1	n	n	n	n
Cc1ccc(C(=O)/C=C/c2cn(CN3CCN(C)CC3)c3ccccc23)cc1	n	n	n	41
COc1ccccc1NC(=O)CN1CCN(CC(=O)Nc2ccc(F)cc2)CC1	n	n	x	n
CC(=O)c1nc2ccccc2n1S(=O)(=O)c1ccc(C)cc1	n	n	n	39.9
Cc1ccc(-c2nnc3sc(CCc4ccccc4)nn23)cc1	n	n	n	30.2
CCc1cc2c(=O)n(Cc3ccco3)c(SCc3c(C)noc3C)nc2s1	n	n	n	33
O=C(NCC1CCCO1)c1ccc(S(=O)(=O)N2CCC(c3nc4ccc(Cl)cc4[nH]3)CC2)cc1 (stereo not drawn)	n	x	n	x
COc1ccc(C(=O)Cc2ccc(OC)c(OC)c2)c(OC)c1	n	n	n	n
CCn1c(=O)c(C(=O)Nn2c(C)nc3ccccc3c2=O)c(O)c2ccccc21	n	n	x	n
O=C(O)c1ccc(COc2ccc(/C=N/NC(=O)c3cccs3)cc2)cc1	x	n	n	n
COC(=O)c1cc(OC)c(OC)cc1NC(=O)c1c(C)noc1C	n	x	n	x
COc1ccc(C(=O)Nc2cc(OC)nc(OC)n2)cc1	n	x	n	x
Cc1c(N2C(=O)/C(=C/c3ccccc3)SC2=S)c(=O)n(-c2ccccc2)n1C	x	n	n	n
CCc1cc2c(=O)c(-c3nc4ccccc4n3C)c(C)oc2c(CN(CC)CC)c1O	n	n	n	35
Cc1cc(NC(=O)CCC(=O)N(c2ccccc2)C(C(=O)NC2CCCC2)c2cccs2)no1 (stereo not drawn)	n	n	n	n
